Assay outcomes deposited in PubChem by several laboratories.
Rows were chosen to be rich in hits. Some 12% of all compounds tested hit in one or more screens of this group.
Lmaj promast: reduces viability of Leishmania major promastigotes; resazurin fluorescence viability; inhibition, % at 10 µM; hit rate 9% among 200,000; in the data active = inhibition above about 50%;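 also: promastigotes grown with compound for 44 hours at 28 °C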
ROMK mod: modulates human ROMK potassium channel activity; Tet-inducible ROMK, thallium flux fluorescence; actives lie on both sides; AID 1918; hit rate 2% among 130,000; B-score at 10 µM; P48048;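 active = signal ratio slope over the read window, or its plate-corrected B-score, at least 3 SD from the plate mean, either direction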;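 also: B-score of the F/F0 ratio slope over 7 to 12 s after thallium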
KCC2 mod: KCC2 (human) Cl- transport modulation; Q9H2X9; KCC2 cells, thallium flux FluoZin-2 fluorescence; B-score of Tl+ flux slope (higher = more flux/activation; lower = inhibition) at 10 µM; hit rate 2.2% among 190,000; AID 1456;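 active = thallium flux slope and its plate-corrected score both differing from the plate sample mean at a set confidence after two filtering rounds, in either direction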;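 also: slope of fluorescence scaled to starting intensity during 10 to 20 s after thallium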
m-calpain inh: calpain II (pig) inhibition | inhibition, % at 16 µM | purified calpain II, fluorogenic peptide substrate, 30 min | hit rate 0.37% among 220,000 | AID 1236;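 active = inhibition above about 50%, limit read from the data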
WT yeast gro inh: growth inhibition of WT yeast, mitochondrial fusion screen. AID 1362. hit rate 2.1% among 190,000. inhibition, % at 10 µM. mitochondrial fusion phenotypic screen, WT strain; in the data active = inhibition above about 58%; tested in S. cerevisiae
* = called active by the depositor; i = inactive; . = not tested or not shown.

SMILES	Lmaj promast	ROMK mod	KCC2 mod	m-calpain inh	WT yeast gro inh
Nc1nnc(SCC(=O)c2ccc3c(c2)NC(=O)CO3)s1	19	-0.5	0.24	-4	2
Cc1ccc(S(=O)(=O)N2CCCCC2)cc1NC(=O)CNCc1ccco1	.	.	-1	-5	.
COC(=O)C1=NNC2C(=O)N(C3CCCCC3)C(=O)C12 (stereo not drawn)	-4	-0.25	0.87	-22	-2
CCn1nc([N+](=O)[O-])c(C(C#N)c2nc3cc(C(F)(F)F)ccc3s2)c(Cl)c1=O (stereo not drawn)	-5	-5*	-5.7*	-14	43
Nc1cccc(C(=O)Nc2ccc3nc(-c4cccnc4)[nH]c3c2)c1	-2	2.1	-0.095	11	4
O=C(OC1CCCCC1)c1ccc(NC(=O)C2CCCCC2)cc1	87*	-0.3	-0.29	34	26
CC1=CC(C)(C)n2c(O)c(N=NC(N)=S)c3cccc1c32	1	.	5.9*	-8	-2
Cc1sc2nc(SCc3nc(-c4ccccc4)no3)n(-c3ccccc3)c(=O)c2c1C	3	.	0.58	-31	3
N=c1n(CCN2CCOCC2)c2ccccc2n1Cc1ccccc1Br	95*	.	0.092	-8	-21
CCN(CC)c1ccc(N=Cc2ccc([N+](=O)[O-])o2)cc1	91*	-0.47	-1.1	35	32
Cc1ccc(Cn2c(Cc3ccccc3)nc3ccccc32)cc1	13	.	.	12	71*
CCOCCCNC(=S)N1CCC(NC(=O)C23CC4CC(CC(C4)C2)C3)CC1	63*	-0.23	0.76	16	-11
O=C(CCCCCNc1nc(=S)[nH]c2ccccc12)N1CCN(c2ccccn2)CC1	57*	-0.015	.	9	3
Cc1ccc(S(=O)(=O)/C(C#N)=C/c2c(Oc3ccc(Cl)cc3)nc3c(C)cccn3c2=O)cc1	77*	0.69	0.45	-38	30
CC1(C)CC(=O)C/C(=N\NC(=S)NCc2ccccc2)C1	-2	0.55	0.46	-21	-3
COc1cc(NS(=O)(=O)c2ccc(NC(=S)NC(=O)c3sc4ccccc4c3Cl)cc2)nc(OC)n1	-8	1.6	-0.18	58*	3
CCn1c(C)c(C(C)=O)cc(C#N)c1=O	-3	-0.1	0.72	-22	-12
CN(C)C(=S)NC(=O)C12CC3(C)CC(C)(CC(C)(C3)C1)C2	.	0.096	1.2	-6	.
CCOc1ccc(NC(=O)CC2C(=O)N(c3cccc(OC)c3)C(=O)N2CCOC)cc1 (stereo not drawn)	.	1.5	-0.84	-4	.
Cc1ccc(SCCNC(=O)/C=C/c2ccc([N+](=O)[O-])cc2)cc1	62*	-0.51	-2.8	33	25
CCCC(=O)NC(=S)N1CCN(c2ccc([N+](=O)[O-])cc2)CC1	70*	0.054	-0.28	24	7
O=c1c(Cl)c(Cl)cnn1Cc1ccc(F)cc1	73*	-2.2	-3.2	26	20
OC(COc1ccc2c(c1)CCC2)CN1CCN(c2ccccc2F)CC1 (stereo not drawn)	74*	.	-0.46	33	-10
CCOC(=O)Cc1csc(Nc2c(C)n(C)n(-c3ccccc3)c2=O)n1	-4	.	1	8	-7
COc1ccc(NC(=O)CCSc2ccc(C)cc2)cc1S(=O)(=O)Nc1ccccc1Cl	88*	.	-2.2	-1	21
SMILES	Lmaj promast	ROMK mod	KCC2 mod	m-calpain inh	WT yeast gro inh
COc1cc(C2=NOC(C(=O)Nc3c(C)n(C)n(-c4ccccc4)c3=O)C2)cc(OC)c1OC (stereo not drawn)	.	.	0.29	-8	.
COc1ccc(NC(=S)N(CCCN2CCCCC2)Cc2cccs2)cc1	83*	-2.2	-0.7	29	8
COc1ccc(/C=C/C(=O)NC(=S)NCc2ccccc2)cc1OC	.	-0.54	0.6	0	.
COc1cc(C=C(c2nc3ccccc3s2)c2nc3ccccc3s2)ccc1O	97*	-0.034	-1.7	-60	55
O=C1CC(C(=O)N2CCC(N3CCC(C(=O)NC4CC4)CC3)CC2)c2ccccc21 (stereo not drawn)	-2	-0.39	0.64	-21	3
Cc1ncsc1C(=O)N1N=C2/C(=C/c3ccc(N4CCOCC4)cc3)CCCC2C1c1ccc(N2CCOCC2)cc1 (stereo not drawn)	32	.	-0.61	-122	12
COCCn1c(-c2ccccc2)nc2ccccc21	8	0.58	0.083	22	9
Cc1cc(NC(=O)CSc2nnc(N)s2)c([N+](=O)[O-])cc1C	-5	0.15	0.018	-26	-16
O=S(=O)(c1ccccc1)c1nc(Nc2ccccc2N2CCOCC2)sc1Cl	56*	-1.1	-0.56	3	28
CCOC(=O)C1CCN(C(=O)COC(=O)c2ccc3c(c2)C(=O)N(c2ccc(OCC)cc2)C3=O)CC1	4	0.017	-0.4	11	-4
